The test system of experiment [1] is Nanoluciferase (engineered Oplophorus gracilirostris luciferase). Kind of experiment: Primary Nanoluciferase (NLuc) qHTS assay for identification of artifact compounds. (AID 1845222).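 Note: NLuc secreted into diluted conditioned medium of S16 cells; 0% = DMSO and -100% = no enzyme.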 As to conditions: NLuc-conditioned medium, Nano-Glo luminescence, 5 min; series mostly up to 54.1 µM. Summed up: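 S16 cell supernatant NLuc, 1:55; cpds qHTS; 15 min RT dark; Nano-Glo substrate 1:100, 5 min; luminescence; Hill fit of % inhibition.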
(Quantitative high-throughput screening tests each substance at several concentrations.)

The nature of experiment [2]: Primary redox qHTS assay for identification of artifact compounds. (AID 1845223).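 Note: 0% = DMSO and 100% = reference compound.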 The note with it: Amplex Red/HRP redox cycling with DTT, fluorescence; series mostly up to 53.8 µM. Summed up: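 Redox-cycling detection via DTT (250 uM final) oxidation coupled to Amplex Red (25 uM)/HRP (250 mU/mL) in HBSS. 15 min preincubation plus 30 min after DTT, room temperature. Ex/Em 525/598 nm; 4-parameter Hill fit against DMSO and 10 uM DA3003.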

Consider 22 compounds from PubChem BioAssay (NCATS).

Values without a mark were called inactive. Inconclusive results are not listed. Active and inactive are the calls of the source. Calls come from the whole dose curve; as a rule, active = well fitted curve in the direction sought with a large enough effect; inconclusive = small, poorly fitted or top-dose-only effect, or another doubt; inactive = no such curve, though single readings can be large; an effect the other way counts as inactive or inconclusive.

In the case of `C[C@@H]1O[C@@H](O[C@H]2[C@H](OC(=O)[C@]34CCC(C)(C)C[C@H]3C3=CCC5[C@@]6(C)CC[C@H](O[C@@H]7O[C@H](CO[C@@H]8OC[C@H](O)[C@H](O)[C@H]8O[C@@H]8OC[C@@H](O)[C@H](O)[C@H]8O)[C@@H](O)[C@H](O)[C@H]7O)C(C)(C)C6CC[C@@]5(C)[C@]3(C)C[C@H]4O)O[C@H](CO)[C@@H](O)[C@@H]2O)[C@H](O[C@@H]2O[C@H](CO)[C@@H](O)[C@H](O)[C@H]2O)[C@H](O)[C@H]1O[C@@H]1OC[C@@H](O)[C@H](O[C@@H]2OC[C@@H](O)[C@H](O)[C@H]2O)[C@H]1O` (some centres undefined), the activity, negative = inhibition in experiment [1] is 3.87% [at 6.45 µM]. In addition, in experiment [2], the redox activity (% of DA3003) is 13.7% [at 6.41 µM].

With `COc1cc(CCCO)ccc1O[C@@H]1O[C@H](CO)[C@@H](O)[C@H](O)[C@H]1O`, the Potency entry in experiment [1] and in experiment [2] was “inactive” throughout.

As to `CC(C)C(O)(CO)CCO[C@@H]1O[C@H](CO[C@H]2OC[C@](O)(CO)[C@H]2O)[C@@H](O)[C@H](O)[C@H]1O` (some centres undefined), the Potency result in experiment [1] and in experiment [2] was “inactive” in each case.

As for `CC(=O)OC1C(O)C(C)(O)C(/C=C/C(=O)O)C2(C)CCCC(C)(C)C12` (centres undefined), the Potency entry in experiment [1] and in experiment [2] was “inactive” each time.

Turning to `C[C@@H]1O[C@@H](O[C@@H]2[C@@H](O)[C@H](O[C@@H]3[C@@H](O)[C@@H](O)[C@H](O[C@H]4[C@H](OC(=O)[C@]56CCC(C)(C)C[C@H]5C5=CCC7[C@@]8(C)C[C@H](O)[C@H](O[C@@H]9O[C@H](C(=O)O)[C@@H](O)[C@H](O)[C@H]9O)[C@@](C)(CO)C8[C@H](O)C[C@@]7(C)[C@]5(C)C[C@H]6O)O[C@@H](CO)[C@@H]4O)O[C@H]3C)OC[C@H]2O)[C@H](O)[C@H](O)[C@H]1O` (some centres undefined), the activity, negative = inhibition in experiment [1] is 4.49% [at 11.6 µM]. Further, the redox activity (% of DA3003) in experiment [2] is 16.5% [at 11.5 µM].

As for `C=C[C@@](C)(CCC=C(C)C)O[C@@H]1O[C@H](CO[C@@H]2OC[C@H](O)[C@H](O)[C@H]2O)[C@@H](O)[C@H](O)[C@H]1O`, the Potency result in experiment [1] and in experiment [2] was “inactive” each time.

Regarding `CC1(C)CC[C@]2(C(=O)O[C@@H]3O[C@H](CO)[C@@H](O)[C@H](O)[C@H]3O)CC[C@]3(C)C(=CCC4[C@@]5(C)C[C@@H](O)[C@H](O)[C@@](C)(CO)C5[C@H](O)C[C@]43C)C2[C@@H]1O` (some centres undefined), the Potency entry in experiment [1] and in experiment [2] was “inactive” each time.

`C=C(C)[C@@]1(O)C[C@@]2(C)C(=CC1=O)CC[C@@H](O)[C@@H]2C`: the Potency result in experiment [1] and in experiment [2] was “inactive” in each case.

On to `N#Cc1cccc(-c2nc(-c3cccnc3)no2)c1`, for which the Potency result in experiment [1] and in experiment [2] was “inactive” in each case.

As for `CC1=CC[C@@]2(C)CC[C@@](O)(C(C)C)[C@@H]2[C@@H](O)C1`, the Potency result in experiment [1] and in experiment [2] was “inactive” each time.

With `CC12CC(O)C(O)C=C1c1cc(O)cc(O)c1C(=O)O2` (centres undefined), the Potency result in experiment [1] and in experiment [2] was “inactive” in each case.

As to `N#CC1C(=O)N=C(c2cc(Cl)ccc2O)C=C1c1cc(OCc2ccccc2)cc(OCc2ccccc2)c1` (centres undefined), the Potency entry in experiment [1] and in experiment [2] was “inactive” throughout.

For `CC1=CCC[C@@H]2[C@@](C)(CCc3ccoc3)[C@H](C(=O)O)CC[C@@]12C`, the Potency entry in experiment [1] and in experiment [2] was “inactive” each time.

With `C=C1CC23CC(=O)C4C(CO)(CO)CCCC4(C)C2CCC1C3` (centres undefined), the Potency entry in experiment [1] and in experiment [2] was “inactive” throughout.

On to `CCOC(=O)CSc1nc2c(sc3ccccc32)c(=O)n1CCCN1CCCC1`, for which the Potency entry in experiment [1] and in experiment [2] was “inactive” each time.

As for `C=C(CCO)C(=O)OCC1OCC(OC(=O)C(=C)CCO[C@@H]2O[C@H](COC(=O)C(=C)CCO[C@@H]3O[C@H](CO)[C@@H](O)[C@H](O)[C@H]3O)[C@@H](O)[C@H](O)[C@H]2O)C(O)C1O` (some centres undefined), the Potency entry in experiment [1] and in experiment [2] was “inactive” each time.

For `C=C(C)[C@@H]1CC[C@]2(C(=O)O)CC[C@]3(C)C(CCC4[C@]5(C)C(CC[C@]43C)C(C)(C)[C@@H](O)[C@@H]5C(=O)O)C12` (some centres undefined), the Potency entry in experiment [1] and in experiment [2] was “inactive” throughout.

For `CC1(C)C2CC[C@]3(C)C(C(=O)C=C4[C@H]5C[C@@](C)(C(=O)O)CC[C@]5(C)CC[C@]43C)[C@@]2(C)CC[C@@H]1O` (some centres undefined), the Potency result in experiment [1] and in experiment [2] was “inactive” throughout.

For the compound `CC[C@@H](C)[C@H](N)C(=O)N1Cc2ccccc2C1`, the Potency entry in experiment [1] and in experiment [2] was “inactive” each time.

For `COC(=O)[C@@H](NC(=O)[C@H](CC(C)C)NC(=O)N(Cc1ccccc1)C[C@@H](O)[C@H](Cc1ccccc1)NC(=O)OC(C)(C)C)C(C)C`, the activity, negative = inhibition in experiment [1] is -4.83% [at 11.6 µM]. For the same compound, in experiment [2], the redox activity (% of DA3003) is 19.1% [at 11.5 µM].

Take `CN(C)CCC[C@]1(c2ccc(F)cc2)OCc2cc(C#N)ccc21`: the Potency result in experiment [1] and in experiment [2] was “inactive” in each case.

With `C/C=C1/C[N+](C)([O-])C2Cc3c([nH]c4ccccc34)C(=O)CC1C2C(=O)OC` (centres undefined), the Potency result in experiment [1] and in experiment [2] was “inactive” throughout.
